Compound activity from PubChem BioAssay.
An excerpt weighted towards active compounds, which were near 4% of everything screened.
HIF-2a block: HIF-2a inhibition; inhibition, % at 18.8 µM; 786-0 RCC cells HIF-2a reporter, luciferase luminescence, overnight; 0.72% of 360,000 active; AID 624352;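 active = inhibition of the luminescence signal of 40% or more relative to plate controls, in a single-dose primary screen at 18.75 µM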
TWEAK Fn14 block: blocks TWEAK-Fn14 interaction in a reporter cell assay. TWEAK-stimulated Fn14 reporter cells, luciferase luminescence, 8 h. inhibition, % at 10 µM. 2% of 360,000 active; in the data active = inhibition above about 50%
TROY signal inh: inhibitors of TROY-dependent NF-kB signaling; 0.98% of 360,000 active; AID 1347056; inhibition, % at 10 µM; Q293 LMP1-TROYcd NF-kB luciferase reporter, 4 h;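 active = compounds whose plate-normalised and pattern-corrected inhibition of the luciferase reporter signal at the single screening dose is 50% or more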
Peg3 prom inh: Peg3 promoter activity inhibition. AID 588405. inhibition, % at 20 µM. 1.7% of 360,000 active. HeLa PEG-Prom luciferase reporter, luminescence, overnight;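 active = inhibition of at least 50% at 20 µM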
CF NFkB inh: inhibitors of cystic fibrosis induced NF-kB | 0.86% of 360,000 active | KKLEB NF-kB-GFP reporter, PAF-induced, GFP fluorescence overnight | inhibition, % at 5 µM;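 active = at least 50% inhibition at 5 µM, scaled per plate between neutral and stimulator controls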;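 also: PAF is a Pseudomonas aeruginosa culture filtrate used as stimulus; plate controls were PAF-stimulated DMSO wells for no effect and unstimulated DMSO wells for full effect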
KKLEB cytotox: counter-screen for CF NF-kB inhibitors: cytotoxicity. KKLEB CF airway cells viability, ATPlite luminescence, overnight; active compounds read low; cells stimulated with P. aeruginosa culture filtrate. activity change (cytotoxicity), % at 5 µM. 0.36% of 360,000 active;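 active = corrected activity change at or below -50% at 5 µM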
Numbers without * were called inactive; / = no result shown.

SMILES | HIF-2a block | TWEAK Fn14 block | TROY signal inh | Peg3 prom inh | CF NFkB inh | KKLEB cytotox
O=C(C(=O)N1CCN(c2ccccc2F)CC1)c1cn(CC(=O)N2CCCC2)c2ccccc12 | 13.8 | 5.0 | -0.8 | 9.1 | -21.4 | 4.4
Cc1cccc(/C(N)=N/OC(=O)c2ccc(Cl)cc2Cl)c1 | -108.1 | 79.4* | 62.9* | -129.6 | -25.3 | -16.2
Cc1ccc2nc(-c3ccc(NC(=S)NC4CC(C)(C)NC(C)(C)C4)cc3)sc2c1 | -195.4 | 26.8 | -5.4 | 104.8* | 38.5 | -43.5
Clc1ccc(-c2cn3cc(Br)ccc3n2)cc1Cl | -86.1 | 57.5* | 27.6 | -67.2 | 3.2 | -7.1
CCCc1cc(C(=O)Nc2ccc(C(=O)c3ccc(F)cc3)cc2)n(C)n1 | -16.8 | 50.4* | 58.7* | 21.0 | 19.6 | -13.4
COc1ccc(Cl)cc1NC(=O)CN1CCC(n2nnc3cc(C)ccc32)CC1 | 1.6 | 19.2 | 0.8 | 85.9* | 21.0 | -17.8
COc1ccccc1NC(=O)c1ccccc1NS(=O)(=O)c1cccs1 | 9.5 | 5.7 | 17.9 | 9.2 | 6.6 | -5.9
COc1cc(-c2cc3nc(NCCOc4ccccc4)ccn3n2)cc(OC)c1OC | -84.4 | 58.3* | 22.6 | 53.2* | -49.4 | -7.7
O=C(Nc1ccc([N+](=O)[O-])cc1)C1CC1(c1ccccc1)c1ccccc1 (centres undefined) | 14.6 | 32.5 | 69.9* | -16.0 | 3.8 | -7.4
Cc1cc([N+](=O)[O-])nn1CC(=O)NC(C)c1ccccc1 (centres undefined) | 10.9 | 110.3* | -3.5 | -0.4 | -9.5 | -6.0
Cc1ccc(C(=O)/C=C/Nc2ccccc2C(N)=O)cc1 | -8.1 | 58.4* | -48.7 | -17.5 | -18.2 | -55.8*
Oc1ccccc1CNc1ccc2c(c1)OCCO2 | -53.6 | 39.3 | 29.8 | -101.5 | 22.2 | -4.4
CC(OC(=O)c1ccc(NC(=O)CC#N)cc1)C(=O)NC(c1ccccc1)c1ccccc1 (centres undefined) | 7.9 | 4.9 | 4.8 | 4.8 | -17.9 | -1.3
CCCCCCCC/C=C\CCCCCCCC(=O)O | -1.9 | -11.4 | 7.3 | 2.4 | 13.7 | 6.6
OCCN1CCN(CCCN2c3ccccc3Sc3ccc(Cl)cc32)CC1 | -2.6 | -11.0 | 1.0 | 10.3 | 1.3 | -16.9
O=C(/C=C\Nc1ccccc1Br)c1ccc2c(c1)OCO2 | -28.2 | 61.3* | 46.7 | -32.5 | -7.1 | -75.1*
COc1ccc(CN(C(=O)/C=C/C(=O)c2ccc(OC)cc2O)C(C(=O)NC2CCCCC2)c2ccncc2)cc1 (centres undefined) | 32.2 | 1.7 | 3.7 | 8.5 | -4.0 | 1.6
O=C(O)c1ccc(-n2c(O)c(C=C3N=c4ccccc4=N3)sc2=S)cc1 | -1.5 | 53.6* | -6.6 | 3.1 | 16.8 | 0.1
Oc1ccc(C=Nc2cccc3ccccc23)c(O)c1 | -10.9 | 53.3* | 53.1* | -17.6 | 2.8 | 17.7
CCOC(=O)c1nc(NNC(=O)c2ccc([N+](=O)[O-])cc2)sc1C | -20.0 | 36.3 | 34.0 | 68.3* | -10.1 | 8.6
O=C(Nc1cccc(S(=O)(=O)N2CCCC2)c1)c1ccc(Cl)nc1 | -12.1 | 12.9 | 9.9 | 12.7 | 39.0 | -15.6
COc1ccc(CN(C)C[C@@H]2OCc3cnnn3CCCC(=O)N([C@H](C)CO)C[C@H]2C)cc1 | 9.6 | 12.0 | 9.5 | 1.1 | -2.6 | 8.1
N#Cc1ccsc1NC(=O)COC(=O)C1=NNC(=O)CC1 | -80.2 | -5.8 | 2.2 | -62.6 | -10.3 | -0.7
CC(C)(C)C(=O)Nc1nnc(CSCc2ccccc2F)s1 | -0.7 | 73.4* | 30.0 | 13.6 | 6.2 | 1.4
O=C(Nc1ccccc1C(=O)O)/C(=C/c1ccc(Cl)cc1Cl)NC(=O)c1ccco1 | 3.2 | 7.6 | -16.1 | -19.3 | 7.0 | 3.1
SMILES | HIF-2a block | TWEAK Fn14 block | TROY signal inh | Peg3 prom inh | CF NFkB inh | KKLEB cytotox
COc1cccc(/C=C2\SC(=S)N(CCCC(=O)Nc3cc(C)on3)C2=O)c1 | 33.7 | -36.1 | 2.0 | 26.8 | 7.2 | -3.1
CCOc1ccc(C2C(C#N)=C(N)SC(N)=C2C#N)cc1OCC | 2.1 | 2.0 | 16.3 | 14.2 | 4.6 | 2.3
CCOC(=O)c1sc(NC(=O)CSc2n[nH]c(-c3ccccc3)n2)c(C#N)c1C | -29.6 | -8.3 | 65.4* | 14.4 | 35.1 | -15.2
Cn1c(-c2ccccc2)cnc1SCC(=O)N1CCCCC1 | 27.9 | 93.5* | 61.3* | 30.8 | -11.8 | 6.4
CCn1c(SCC(=O)N/N=C/c2ccc(C)o2)nnc1-c1ccc(C)cc1 | 9.0 | 60.9* | -21.1 | -5.6 | 10.0 | -15.9
O=c1c2ccccc2sn1-c1ccc(Cl)cc1 | -240.3 | 24.4 | 4.2 | -128.2 | 63.8* | -9.7
